The results in this text go back to PubChem BioAssay (Tox21).

The structures appear in SMILES notation. Unmarked numbers belong to inactive results. Inconclusive results are not listed. Calls of active or inactive are those of the source. Unless noted, calls follow the shape of the dose curve; as a rule, active = well fitted curve in the direction sought with a large enough effect in the repeat runs; inconclusive = weak or mixed curves; inactive = no such curve, though single readings can be large; an effect the other way counts as inactive or inconclusive.

A short description of assay [1]: qHTS RealTime-Glo MT Cell Viability Assay in HEK293 cells - 0 hour (AID 1224880). Also: top concentration of the series differs between compounds; nearly all actives have a fitted effect of over 45% in size. An outline of the steps: (§1)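 Viable HEK293 cells reduce a cell-permeant prosubstrate; the product diffuses out and is consumed by NanoLuc in the medium to give light. Compounds went in after a 5 h incubation and plates were read over the treatment course.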
Background: qHTS replaces the single test concentration by a dilution series.

Assay [2] can be described thus: A CellTox Green Cytotoxicity Assay to monitor cytotoxicity in HEK293 cells - 32 hour (AID 1224881). Also: nearly all actives have a fitted effect of over 40% in size. An outline of the steps:
(§2)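 Fluorescence intensity, read at 0, 8, 16, 24, 32 and 40 h of compound treatment, reflected dye binding to DNA of dead HEK293 cells; compounds (23 nL, DMSO) were added 5 h after plating cells with reagent.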

Assay [3] in a line: A CellTox Green Cytotoxicity Assay to monitor cytotoxicity in HepG2 cells - 0 hour (AID 1224882). Also: nearly all actives have a fitted effect of over 35% in size. An outline of the steps:
(§3)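 Using 1536-well format, dye-containing HepG2 suspension was seeded, allowed 5 h at 37 C/5% CO2, dosed by pintool with compounds, positive and negative controls, and imaged for fluorescence across 40 h.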

Assay [4] is described as follows: A CellTox Green Cytotoxicity Assay to monitor cytotoxicity in HepG2 cells - 32 hour (AID 1224883). Also: nearly all actives have a fitted effect of over 50% in size. The procedure, abridged:
as §3

Assay [5] can be described thus: A CellTox Green Cytotoxicity Assay to monitor cytotoxicity in HEK293 cells - 8 hour (AID 1224884). Also: nearly all actives have a fitted effect of over 35% in size. The procedure, abridged: as §2
The nature of assay [6]: qHTS RealTime-Glo MT Cell Viability Assay in HepG2 cells - 16 hour (AID 1224885). Also: nearly all actives have a fitted effect of over 50% in size. An outline of the steps: (§4)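 Real-time, nonlytic viability: 600 HepG2 cells/well mixed with NanoLuc enzyme plus prosubstrate; 5 h settle, compound (DMSO) added by pintool; luminescence monitored over 40 h at 37 C.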
Assay [7] in a line: qHTS RealTime-Glo MT Cell Viability Assay in HEK293 cells - 24 hour (AID 1224886). Also: top concentration of the series differs between compounds; nearly all actives have a fitted effect of over 50% in size. The procedure, abridged: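 Cells + reagent dispensed (600 cells/well, HEK293) → 5 h at 37 C/5% CO2 → 23 nL compound in DMSO pinned → 40 h at 37 C → luminescence read at 0, 8, 16, 24, 32, 40 h.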
A short description of assay [8]: qHTS RealTime-Glo MT Cell Viability Assay in HEK293 cells - 8 hour (AID 1224887). Also: top concentration of the series differs between compounds; nearly all actives have a fitted effect of over 50% in size. The procedure, abridged: as §1
Assay [9] is described as follows: A CellTox Green Cytotoxicity Assay to monitor cytotoxicity in HEK293 cells - 16 hour (AID 1224888). Also: nearly all actives have a fitted effect of over 35% in size. An outline of the steps: as §2
A short description of assay [10]: qHTS RealTime-Glo MT Cell Viability Assay in HepG2 cells - 0 hour (AID 1224889). Also: nearly all actives have a fitted effect of over 50% in size. An outline of the steps: as §4
Assay [11] can be described thus: A CellTox Green Cytotoxicity Assay to monitor cytotoxicity in HepG2 cells - 8 hour (AID 1224890). Also: nearly all actives have a fitted effect of over 45% in size. The procedure, abridged: as §3
Assay [12] can be described thus: qHTS assay to identify small molecule antagonists of the estrogen receptor alpha (ER-alpha) signaling pathway using the BG1 cell line in the presence of 0.1 nM 17-beta-estradiol - cell viability counter screen (AID 1259241). Also: nearly all actives have a fitted effect of over 40% in size. An outline of the steps: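 Estradiol-stimulated (0.1 nM) VM7Luc4E2 cells exposed to compounds 22 hr; viability measured by fluorescence of cleaved CellTiter-Fluor substrate after 30 min.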

Assay [13] is described as follows: qHTS assay to identify small molecule antagonists of the androgen receptor (AR) signaling pathway using the MDA cell line in the presence of 0.5 nM R1881 - cell viability counter screen (AID 1259242). Also: nearly all actives have a fitted effect of over 45% in size. The procedure, abridged:
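Viability of MDA-kb2 cells was multiplexed with the luciferase AR readout; after 16 hr with compounds and R1881 at 0.5 nM final, CellTiter-Fluor fluorescence was recorded.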

A short description of assay [14]: qHTS assay to identify small molecule phospholipidosis (PLD) inducers (AID 1259344; active = well fitted curve in the direction sought with a large enough effect; an effect the other way counts as inactive or inconclusive). An outline of the steps:
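Quantitative HTS in HepG2: compound plus LipidTOX Red dye for 24 h, paraformaldehyde fixation with Hoechst 33342, widefield high-content imaging; amiodarone as positive and DMSO as negative control.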

The nature of assay [15]: qHTS assay to identify small molecule HDAC inhibitors (AID 1259364).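 Also: wild-type HCT-116 cells with endogenous class I/II HDAC activity; top concentration of the series differs between compounds; nearly all actives have a fitted effect of over 45% in size.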 An outline of the steps:
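Read-out: luminescence of HDAC-Glo I/II reagent, 30 min RT, reflecting class I/II deacetylase activity in whole HCT-116 cells pre-exposed 2 h to DMSO-dissolved compounds.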

Assay [16] is described as follows: qHTS assay to identify small molecule HDAC inhibitors - cell viability counter screen (AID 1259365). An outline of the steps: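 After overnight seeding at 1,500 cells per well, wild-type HCT-116 cultures took up compounds in DMSO for 2hr at 37 C. Viable cell content came from luminescence with CellTiter-Glo.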
The nature of assay [17]: qHTS assay to identify small molecule agonists of the sonic hedgehog signaling (Shh) pathway - cell viability counter screen (AID 1259366). Also: nearly all actives have a fitted effect of over 50% in size. An outline of the steps: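 Same-well cytotoxicity read. Gli1-Luc reporter 3T3 cells; compounds 24hr, 37C/5% CO2; CellTiter-Fluor fluorescence.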
Assay [18] is described as follows: qHTS assay to identify small molecule antagonists of the sonic hedgehog signaling (Shh) pathway - cell viability counter screen (AID 1259367). Also: nearly all actives have a fitted effect of over 55% in size. The procedure, abridged:
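Seed 3T3 Gli1-Luc cells at 2,000 per well; incubate 4 hr; add compound in DMSO, then conditioned medium; incubate at 37C with 5% CO2; add CellTiter-Fluor after 23 hr; read fluorescence 1 hr later.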

For assay [19], the target named is Androgen receptor (Homo sapiens) (UniProt P10275). Description: qHTS assay to identify small molecule antagonists of the androgen receptor (AR) signaling pathway using the MDA cell line in the presence of 0.5 nM R1881 (AID 1259243). The procedure, abridged:
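Reporter cells cultured without CO2 receive test chemicals, then 0.5 nM R1881 final; after 16 hr at 37C, ONE-Glo is added and light output recorded.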

Assay [20] addresses Estrogen receptor (Homo sapiens) (UniProt P03372). As to the kind of experiment: qHTS assay to identify small molecule antagonists of the estrogen receptor alpha (ER-alpha) signaling pathway using the BG1 cell line in the presence of 0.1 nM 17-beta-estradiol (AID 1259244). Also: nearly all actives have a fitted effect of over 50% in size. An outline of the steps: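 Estradiol at 0.1 nM (final) stimulates the endogenous ER-alpha of VM7Luc4E2 cells carrying an ERE-driven luciferase; compounds are co-incubated 22 h at 37C and luciferase output quantified by luminescence.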

Androgen receptor (Homo sapiens), sequence (P10275 whole entry, looked up): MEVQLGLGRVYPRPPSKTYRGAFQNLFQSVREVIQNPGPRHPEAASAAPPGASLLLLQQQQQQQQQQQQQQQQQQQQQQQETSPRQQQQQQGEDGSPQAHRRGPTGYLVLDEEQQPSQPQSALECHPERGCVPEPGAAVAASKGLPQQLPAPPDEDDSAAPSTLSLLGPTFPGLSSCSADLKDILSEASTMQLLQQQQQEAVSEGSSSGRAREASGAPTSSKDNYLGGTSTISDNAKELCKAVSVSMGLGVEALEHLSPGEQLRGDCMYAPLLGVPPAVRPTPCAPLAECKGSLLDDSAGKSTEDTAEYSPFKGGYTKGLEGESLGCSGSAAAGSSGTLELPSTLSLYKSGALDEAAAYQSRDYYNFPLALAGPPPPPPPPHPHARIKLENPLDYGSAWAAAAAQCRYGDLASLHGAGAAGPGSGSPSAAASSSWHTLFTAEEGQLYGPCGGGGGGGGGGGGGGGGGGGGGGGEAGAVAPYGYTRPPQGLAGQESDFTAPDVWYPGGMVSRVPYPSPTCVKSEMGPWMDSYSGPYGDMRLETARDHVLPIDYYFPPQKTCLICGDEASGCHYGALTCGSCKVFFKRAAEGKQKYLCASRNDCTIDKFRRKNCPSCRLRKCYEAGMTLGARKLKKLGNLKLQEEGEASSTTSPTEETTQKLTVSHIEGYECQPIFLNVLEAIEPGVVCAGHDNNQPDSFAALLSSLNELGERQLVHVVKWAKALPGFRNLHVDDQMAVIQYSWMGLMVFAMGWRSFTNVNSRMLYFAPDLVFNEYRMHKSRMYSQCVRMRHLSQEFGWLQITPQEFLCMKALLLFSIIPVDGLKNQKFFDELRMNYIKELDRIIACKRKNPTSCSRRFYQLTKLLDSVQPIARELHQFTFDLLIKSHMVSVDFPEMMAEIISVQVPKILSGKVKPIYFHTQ
Estrogen receptor (Homo sapiens), sequence (P03372 whole entry, looked up): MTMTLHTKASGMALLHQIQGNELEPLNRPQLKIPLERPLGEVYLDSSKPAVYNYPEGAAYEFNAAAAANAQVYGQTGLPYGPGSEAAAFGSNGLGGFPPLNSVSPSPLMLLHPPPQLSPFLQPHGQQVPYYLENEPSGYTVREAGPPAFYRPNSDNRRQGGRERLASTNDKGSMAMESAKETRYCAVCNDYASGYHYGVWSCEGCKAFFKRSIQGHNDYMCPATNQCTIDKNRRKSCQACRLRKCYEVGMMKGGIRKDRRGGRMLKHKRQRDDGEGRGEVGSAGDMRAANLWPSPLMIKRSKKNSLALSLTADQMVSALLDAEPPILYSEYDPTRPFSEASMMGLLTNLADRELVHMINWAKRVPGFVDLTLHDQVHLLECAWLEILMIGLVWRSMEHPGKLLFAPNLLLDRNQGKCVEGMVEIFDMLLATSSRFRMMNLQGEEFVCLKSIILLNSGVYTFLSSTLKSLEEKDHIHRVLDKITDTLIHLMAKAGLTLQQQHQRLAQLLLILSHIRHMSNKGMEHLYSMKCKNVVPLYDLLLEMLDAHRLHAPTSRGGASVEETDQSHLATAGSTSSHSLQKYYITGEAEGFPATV

As to `CC(=O)OCC1=C(C(=O)O)N2C(=O)[C@@H](NC(=O)CSc3ccncc3)[C@H]2SC1`, the Potency entry in [1], in assay [2], in assay [3], in assay [4], in assay [5] and in assay [6] was “inactive” throughout. Besides, the Potency result in assay [7], in assay [8], in assay [9], in assay [10], in assay [11] and in assay [12] was “inactive” in each case. Further, the Potency result in assay [13], in assay [14], in assay [15], in [16], in [17] and in assay [18] was “inactive” each time.
For `CCCOC(=O)c1c(Cl)c(Cl)c(Cl)c(Cl)c1C(=O)OCCC`, the Potency result in assay [1], in assay [2], in assay [3], in assay [4], in [5] and in [6] was “inactive” in each case. The Potency entry in assay [7], in [8], in assay [9], in assay [10], in assay [11] and in [12] was “inactive” each time. The Potency entry in assay [13], in assay [15], in assay [16] and in assay [17] was “inactive” in each case.
In the case of `Cc1cc(CCCOc2c(C)cc(-c3noc(C(F)(F)F)n3)cc2C)on1`, the Potency entry in assay [1], in [2], in assay [3], in assay [4], in assay [5] and in [6] was “inactive” each time. The Potency entry in assay [9], in [10], in assay [11], in assay [12], in assay [13] and in [15] was “inactive” throughout. Besides, the Potency result in assay [16], in assay [17] and in assay [18] was “inactive” each time. Moreover, in [19], the Potency was 26.6 µM (active).
With `CCCC(=O)OC(=O)CCC`, the Potency result in [1], in assay [2], in [3], in [4], in [5] and in [6] was “inactive” each time. In addition, the Potency result in assay [8], in assay [9], in assay [10], in assay [11], in [12] and in assay [13] was “inactive” in each case. Further, the Potency entry in assay [16], in assay [17] and in [18] was “inactive” throughout.
Regarding `CCCCC[C@H](O)/C=C/[C@H]1[C@H](O)CC(=O)[C@@H]1C/C=C\CCCC(=O)O`, the Potency result in assay [1], in assay [2], in assay [3], in assay [4], in assay [5] and in assay [6] was “inactive” throughout. In addition, the Potency result in assay [7], in [9], in [10], in [11], in assay [12] and in assay [13] was “inactive” each time. Further, the Potency result in [14], in [15] and in assay [16] was “inactive” in each case.
`CC(=O)NCCO`: the Potency entry in assay [1], in assay [2], in [3], in assay [4], in [5] and in assay [6] was “inactive” each time. Further, the Potency entry in [8], in assay [9], in [10], in [11], in [12] and in [13] was “inactive” each time. In addition, the Potency entry in assay [16] and in assay [17] was “inactive” in each case.
With `CCCCCCCCCCCC(=O)OCC(O)CO` (configuration not stated), the Potency entry in assay [1], in assay [2], in assay [3], in assay [4], in assay [5] and in assay [6] was “inactive” each time. Besides, the Potency entry in [8], in [9], in [10], in [11], in [12] and in assay [13] was “inactive” in each case. Also, the Potency entry in [20], in assay [14], in [15], in assay [16], in [17] and in assay [18] was “inactive” each time.
